A selection: hits, their analogues and other compounds. The true share with any hit is near 11%.
NPR1 antag – antagonists of human natriuretic peptide receptor Npr1; P16066; HEK293 hNpr1 GloSensor cGMP, ANP-stimulated luminescence; Potency, µM (series often up to 46.3 µM), hits mostly inhibitors; 76,000 compounds, 1.6% hits; calls by dose curve; further: nearly all actives have a fitted effect of over 60% in size
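Compound pre-incubated 30 min at room temperature on GloSensor-loaded HEK293 cells stably carrying hNpr1 and the pGS-40F cGMP biosensor. Stimulation uses hNppA at 0.1 nM final; luminescence is taken at baseline and 20 min post-agonist.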
HEK cytotox – HEK 293 cell cytotoxicity. 94,000 compounds, 6.6% hits. HEK 293 viability, ATP luminescence (CellTiter-Glo), 48-72 h. Potency, µM (top dose mostly 115 µM), hits mostly inhibitors. AID 1345083; further: nearly all actives have a fitted effect of over 60% in size
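HEK 293 cells at 250 cells/well were exposed to compounds by pintool transfer for 48 or 72 hr at 37 degree Celsius, 5% CO2. Viability was read as ATP-coupled luminescence with CellTiter-Glo after 10 min at room temperature.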
3T3 cytotox – kills NIH 3T3 cells; 94,000 compounds, 4.3% hits; Potency, µM (top dose mostly 96.7 µM), actives largely listed as inhibitors; NIH 3T3 viability, CellTiter-Glo ATP luminescence, 48-72 h; further: nearly all actives have a fitted effect of over 55% in size
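First NIH 3T3 cells are plated at 400 cells/well; next compound is pinned in; then plates incubate 48 or 72 hr at 37 °C; finally CellTiter-Glo is added and luminescence read after 10 min.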
FLuc inh-1 – Photinus pyralis luciferase inhibition. P08659. purified P. pyralis luciferase, luminescence, biochemical. Potency, µM (titrated, usually from 115 µM), usual class: inhibitors. 76,000 compounds, 2.5% hits; further: nearly all actives have a fitted effect of over 65% in size
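Luminescence read by CCD imaging after purified firefly luciferase (10nM final) was added to substrate buffer holding 10uM D-luciferin and 10uM ATP, pH 7.5, pre-dosed with compound.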
FLuc SDR -ATP – firefly luciferase binding stabilization, ATP absent. Purified FLuc-C-HiBiT, Nano-Glo HiBiT luminescence, no ATP. 1,300 compounds, 7.8% hits. Potency, µM (doses to about 32.7 µM), actives largely listed as activators. shares compounds with FLuc inh-1; further: nearly all actives have a fitted effect of over 55% in size
FLuc SDR ATP – binders stabilizing firefly luciferase, plus ATP; shares compounds with FLuc inh-1; purified FLuc-C-HiBiT + ATP, HiBiT complementation luminescence; Potency, µM (doses to about 32.7 µM), hits mostly activators; 1,300 compounds, 8.7% hits; AID 1963319;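 further: signal reports ligand binding via conformational change of the enzyme rather than luciferase catalysis; nearly all actives have a fitted effect of over 55% in size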
FLuc inh-2 – firefly luciferase enzyme inhibition; shares compounds with FLuc inh-1; purified FLuc-C-HiBiT enzyme, luciferin luminescence; Potency, µM (series often up to 32.7 µM), actives largely listed as inhibitors; 1,300 compounds, 42% hits; AID 1963320; further: nearly all actives have a fitted effect of over 70% in size
NPR1 antag cnf – confirmation of human Npr1 natriuretic peptide receptor antagonists | 1,400 compounds, 76% hits | shares compounds with NPR1 antag | Potency, µM (series often up to 57.6 µM), usual class: inhibitors | HEK293 hNpr1 cGMP GloSensor luminescence, ANP-stimulated | AID 1347044; calls by dose curve; further: nearly all actives have a fitted effect of over 70% in size
NPR2 antag – hNpr2 antagonism, selectivity versus Npr1. shares compounds with NPR1 antag. HEK293 hNpr2 GloSensor cGMP luminescence, CNP-stimulated. Potency, µM (highest dose often 57.6 µM), hits mostly inhibitors. 1,400 compounds, 67% hits. AID 1347046; calls by dose curve; further: nearly all actives have a fitted effect of over 70% in size
FLuc counter – counter-screen for Npr1 antagonists: firefly luciferase inhibitors; shares compounds with NPR1 antag; purified FLuc enzyme, luminescence, Km substrate; Potency, µM (top dose mostly 57.6 µM), actives largely listed as inhibitors; 1,400 compounds, 0.7% hits; AID 1347047
GloSensor cGMP – control cell line activity, Npr1 antagonist counter-screen; Potency, µM (highest dose often 57.6 µM), usual class: inhibitors; 1,400 compounds, 69% hits; shares compounds with NPR1 antag; HEK293 GloSensor cGMP, SNP-stimulated, luminescence; calls by dose curve; further: nearly all actives have a fitted effect of over 70% in size
Each line names hits and unclear results; the compound was inactive in the other large screens (follow-up assays come after a bar, where shown). Unless noted, the call rests on the fitted dose curve; in most records, active means well fitted curve in the direction sought with a large enough effect; inconclusive means small, poorly fitted or top-dose-only effect, or another doubt; inactive means no such curve, though single readings can be large; an effect the other way counts as inactive or inconclusive.

CC(C)CN1CCNc2cc(-c3ccccc3)ncc2C1	HEK cytotox inconclusive, 3T3 cytotox inconclusive, FLuc inh-1 3.98µM | FLuc SDR -ATP inactive | FLuc SDR ATP inactive | FLuc inh-2 inconclusive
COc1ccc(-n2cc(C3=CCN(CCN4CCOCC4)CC3)cn2)cc1	NPR1 antag inconclusive, HEK cytotox inconclusive, 3T3 cytotox inconclusive, FLuc inh-1 4.47µM | FLuc SDR -ATP inconclusive | FLuc SDR ATP inconclusive | FLuc inh-2 9.89µM
COc1cc2c(cc1-c1ccc(CO)cc1)NC(=O)C21CCN(C)CC1	none (no result: NPR1 antag, HEK cytotox, 3T3 cytotox, FLuc inh-1) | FLuc SDR -ATP inactive | FLuc SDR ATP inactive | FLuc inh-2 inconclusive
Cc1ncccc1C(=O)N1[C@H]2CC[C@@H]1c1cnc(-c3ccc(F)cc3)nc1C2	HEK cytotox inconclusive, 3T3 cytotox inconclusive
Cc1nc(-c2ccco2)cc([C@H]2CN3CC[C@H]2C[C@@H]3CNCC2CCCCC2)n1	HEK cytotox 112µM, 3T3 cytotox 89µM
Cc1nc(-c2ccc(C(F)(F)F)cc2)cc([C@H]2CN3CC[C@H]2C[C@@H]3CNC(=O)N2CCOCC2)n1	HEK cytotox inconclusive, 3T3 cytotox inconclusive
Cc1noc(C)c1-c1cnc2[nH]cc(CC(=O)N3CCN(C)CC3)c2c1	HEK cytotox inconclusive, 3T3 cytotox inconclusive
Cn1cccc1CN1CCCC2(CC(c3cccnc3)=NO2)C1 (configuration not stated)	none (no result: NPR1 antag, FLuc inh-1)
Cc1cccc(OCC(=O)N2[C@H]3CC[C@@H]2c2cnc(-c4ccc(F)cc4)nc2C3)c1	NPR1 antag inconclusive, HEK cytotox inconclusive, 3T3 cytotox inconclusive | NPR1 antag cnf inconclusive | NPR2 antag inconclusive | FLuc counter inactive | GloSensor cGMP inconclusive
COc1cc2c(cc1Oc1ccccc1)NC(=O)C21CCN(c2cnccn2)CC1	HEK cytotox inconclusive, 3T3 cytotox inconclusive | NPR1 antag cnf inconclusive | NPR2 antag inconclusive | FLuc counter inactive | GloSensor cGMP inconclusive
O=C(Nc1ccc2c(c1)OCCO2)N1[C@H]2CC[C@@H]1c1cncnc1C2	none
Cc1cc(C(=O)N2[C@H]3CC[C@@H]2c2cnc(-c4ccc(F)cc4)nc2C3)n[nH]1	NPR1 antag 12.6µM, HEK cytotox inconclusive, 3T3 cytotox inconclusive | NPR1 antag cnf 24.3µM | NPR2 antag 24.3µM | FLuc counter inactive | GloSensor cGMP 24.3µM
Cc1nc(-c2ccccc2Br)cc([C@H]2CN3CC[C@H]2C[C@@H]3CNC(=O)Nc2ccc(Cl)cc2)n1	HEK cytotox 22µM, 3T3 cytotox 35µM
COCCn1c(C)cc(C(=O)N2[C@H]3CC[C@@H]2c2cnc(-c4ccc(F)cc4)nc2C3)c1C	NPR1 antag 11.2µM, HEK cytotox 25.1µM, 3T3 cytotox inconclusive | NPR1 antag cnf 12.2µM | NPR2 antag 15.3µM | FLuc counter inactive | GloSensor cGMP 13.7µM
CN1CCN(C(=O)CCc2ccncc2)CC12CCNCC2	none
CN1CCNc2cc(Nc3ccc(F)cc3)ncc2C1	HEK cytotox inconclusive, 3T3 cytotox inconclusive, FLuc inh-1 3.16µM | FLuc SDR -ATP inactive | FLuc SDR ATP inactive | FLuc inh-2 20.2µM
CN1CCNc2cc(Nc3ccc(F)c(Cl)c3)ncc2C1	NPR1 antag inconclusive, HEK cytotox inconclusive, 3T3 cytotox 50.1µM, FLuc inh-1 0.794µM | FLuc SDR -ATP inactive | FLuc SDR ATP inactive | FLuc inh-2 12.8µM
O=C(Nc1ccc2n(c1=O)C[C@H]1C[C@@H]2CN(C(=O)Nc2ccccc2)C1)c1ccncc1	3T3 cytotox inconclusive
COc1cc2c(cc1OC1CCCC1)NC(=O)C21CCN(C(C)=O)CC1	3T3 cytotox inconclusive
COc1cc2c(cc1OCc1ccncc1)NC(=O)C21CCN(c2nc(C)cc(C)n2)CC1	HEK cytotox inconclusive, 3T3 cytotox inconclusive
C=C[C@H]1CN2CC[C@H]1C[C@@H]2CNC(=O)Nc1cc(OC)cc(OC)c1	3T3 cytotox inconclusive
CC(=O)c1ccc(NC(=O)NC[C@H]2C[C@@H]3CCN2C[C@@H]3CN2CCC(Cc3ccccc3)CC2)cc1	HEK cytotox inconclusive, 3T3 cytotox inconclusive
CCC(CC)c1cc([C@H]2CN3CC[C@H]2C[C@@H]3CNS(=O)(=O)c2cccs2)nc(-c2ccncc2)n1	NPR1 antag 14.1µM, HEK cytotox inconclusive, 3T3 cytotox 20µM | NPR1 antag cnf 21.7µM | NPR2 antag 10.9µM | FLuc counter inactive | GloSensor cGMP inactive
Cc1ccc(CC(=O)N2CCN(C3CCN(Cc4cccnc4)C3=O)CC2)cc1 (configuration not stated)	HEK cytotox inconclusive, 3T3 cytotox inconclusive
CCCS(=O)(=O)NC[C@H]1C[C@@H]2CCN1C[C@@H]2c1cc(C(CC)CC)nc(-c2ccncc2)n1	NPR1 antag inconclusive, HEK cytotox inconclusive, 3T3 cytotox inconclusive
O=C1Nc2ccccc2C12CCN(Cc1ccc(C(F)(F)F)cc1)CC2	HEK cytotox inconclusive, 3T3 cytotox inconclusive (no result: NPR1 antag, FLuc inh-1) | NPR1 antag cnf 24.3µM | NPR2 antag 24.3µM | FLuc counter inactive | GloSensor cGMP 24.3µM
CN(C)c1ccc(C(=O)NC[C@H]2C[C@@H]3CCN2C[C@@H]3CN(C)c2ccccc2)cc1	HEK cytotox inconclusive, 3T3 cytotox inconclusive
Cc1ccsc1C(=O)N1[C@H]2CC[C@@H]1c1cnc(-c3ccc(F)cc3)nc1C2	NPR1 antag 5.62µM, HEK cytotox inconclusive, 3T3 cytotox inconclusive | NPR1 antag cnf 7.69µM | NPR2 antag 7.69µM | FLuc counter inactive | GloSensor cGMP 6.11µM
O=C(Nc1ccccc1)Nc1ccc2n(c1=O)C[C@H]1C[C@@H]2CN(C(=O)c2ccccc2)C1	HEK cytotox inconclusive, 3T3 cytotox inconclusive, FLuc inh-1 14.1µM | FLuc SDR -ATP inconclusive | FLuc SDR ATP inactive | FLuc inh-2 inconclusive
Cc1nc(-c2ccc(F)cc2)cc([C@H]2CN3CC[C@H]2C[C@@H]3CNC(=O)NCc2ccccc2)n1	HEK cytotox inconclusive, 3T3 cytotox inconclusive

Screening results (PubChem)
